Consider 21 compounds from PubChem BioAssay.

Assay [1] can be described thus: antimalarial activity against Dd2 strain (AID 2302;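 active = growth inhibition above 50% at the single 2 µM test dose, taken to imply half-maximal potency below 2 µM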;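 also: 0% = DMSO untreated growth and 100% = chloroquine plus artemisinin killed control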). The conditions noted are these: P. falciparum Dd2 in RBCs, LDH growth readout, 72 h; at 2 µM; active compounds read high.
A short description of assay [2]: human hepatoma cell viability loss – ATP luminescence, cytotoxicity control for P. falciparum antimalarial project, primary screen (AID 2303;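 active = inhibition above 50%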;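 also: 0% = DMSO wells and 100% = digitonin-killed cells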). To be noted: HepG2 viability, 24-48 h, at 10 µM, active compounds read high.
Assay [3] deals with L-lactate dehydrogenase (Plasmodium falciparum (isolate CDC / Honduras)) (UniProt Q27743). Kind of assay: PfLDH activity inhibition – cell lysate, 3D7 strain, counter-screen for P. falciparum growth inhibition project (AID 2304).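 Also: 0% = vehicle and 100% = reference inhibitor.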 To be noted: P. falciparum 3D7 crude extract, LDH APAD/NBT absorbance; at 2 µM; active compounds read high.
L-lactate dehydrogenase (Plasmodium falciparum (isolate CDC / Honduras)), sequence (Q27743 whole entry, looked up): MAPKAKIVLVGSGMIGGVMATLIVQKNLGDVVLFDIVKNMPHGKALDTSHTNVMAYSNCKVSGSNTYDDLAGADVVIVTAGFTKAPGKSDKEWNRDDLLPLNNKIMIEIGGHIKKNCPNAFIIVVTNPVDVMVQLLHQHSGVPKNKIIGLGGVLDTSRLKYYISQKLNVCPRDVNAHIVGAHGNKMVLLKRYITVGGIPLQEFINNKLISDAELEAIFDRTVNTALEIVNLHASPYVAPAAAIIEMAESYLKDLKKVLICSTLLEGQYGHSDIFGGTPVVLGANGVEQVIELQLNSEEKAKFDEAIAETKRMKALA
The nature of assay [4]: inhibition of 3D7 malaria parasite growth – strain 3D7 (AID 2306).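 Also: 0% = DMSO wells and 100% = chloroquine plus artemisinin control wells.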 The conditions noted are these: P. falciparum 3D7 erythrocytic growth, LDH absorbance, 72 h; at 2 µM; active compounds read high.
For assay [5], the target named is Calcium-dependent protein kinase 1 (Plasmodium falciparum (isolate 3D7)) (UniProt P62344). Kind of assay: PfCDPK1 kinase inhibitors, biochemical, TCAMS library (AID 1159585; cut-off not given, nearly all actives have IC50 up to about 0.98 µM;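 also: inhibitors leave more ATP so luminescence rises with inhibition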). To be noted: recombinant PfCDPK1, Kinase-Glo ATP depletion luminescence.
Calcium-dependent protein kinase 1 (Plasmodium falciparum (isolate 3D7)), sequence (P62344 whole entry, looked up): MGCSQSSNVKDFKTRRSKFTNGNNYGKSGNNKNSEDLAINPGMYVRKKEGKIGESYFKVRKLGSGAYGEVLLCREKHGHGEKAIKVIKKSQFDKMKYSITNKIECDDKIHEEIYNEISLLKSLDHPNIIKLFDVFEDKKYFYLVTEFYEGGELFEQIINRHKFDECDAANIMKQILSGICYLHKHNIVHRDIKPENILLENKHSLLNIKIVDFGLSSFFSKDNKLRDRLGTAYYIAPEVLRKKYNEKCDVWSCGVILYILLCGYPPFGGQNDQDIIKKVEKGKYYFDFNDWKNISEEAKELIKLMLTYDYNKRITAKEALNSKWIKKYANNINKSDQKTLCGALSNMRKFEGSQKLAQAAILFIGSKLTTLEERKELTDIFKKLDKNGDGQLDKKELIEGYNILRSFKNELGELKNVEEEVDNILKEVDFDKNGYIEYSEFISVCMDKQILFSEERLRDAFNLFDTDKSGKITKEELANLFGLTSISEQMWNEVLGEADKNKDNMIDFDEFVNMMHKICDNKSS
The target in assay [6] is Plasmodium falciparum protein kinase 6 (PK6, PF3D7_1337100) (UniProt Q8IDW1). Kind of assay: PfPK6 kinase inhibitors, biochemical, TCAMS library (AID 1159586). The conditions noted are these: recombinant PfPK6, Kinase-Glo ATP depletion luminescence.
Plasmodium falciparum protein kinase 6 (PK6, PF3D7_1337100), sequence (Q8IDW1 1-305): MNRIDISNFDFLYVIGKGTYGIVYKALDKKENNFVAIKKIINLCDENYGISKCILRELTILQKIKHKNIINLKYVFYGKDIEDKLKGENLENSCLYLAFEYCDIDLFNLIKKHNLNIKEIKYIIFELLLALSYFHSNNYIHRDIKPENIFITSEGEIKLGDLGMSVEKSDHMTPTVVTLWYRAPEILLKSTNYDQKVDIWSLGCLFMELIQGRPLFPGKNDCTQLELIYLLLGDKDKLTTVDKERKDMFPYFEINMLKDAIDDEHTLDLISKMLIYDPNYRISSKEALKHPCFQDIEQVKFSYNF
The target in assay [7] is Protein kinase 7 (PK7), Plasmodium falciparum 3D7 (PF3D7_0213400) (UniProt Q7YTF7). Kind of assay: inhibition of Plasmodium PK7 catalytic activity – biochemical, TCAMS antimalarial set, Kinase-Glo luminescence (AID 1159587). To be noted: recombinant PfPK7, Kinase-Glo ATP depletion luminescence.
Protein kinase 7 (PK7), Plasmodium falciparum 3D7 (PF3D7_0213400), sequence (Q7YTF7 1-343): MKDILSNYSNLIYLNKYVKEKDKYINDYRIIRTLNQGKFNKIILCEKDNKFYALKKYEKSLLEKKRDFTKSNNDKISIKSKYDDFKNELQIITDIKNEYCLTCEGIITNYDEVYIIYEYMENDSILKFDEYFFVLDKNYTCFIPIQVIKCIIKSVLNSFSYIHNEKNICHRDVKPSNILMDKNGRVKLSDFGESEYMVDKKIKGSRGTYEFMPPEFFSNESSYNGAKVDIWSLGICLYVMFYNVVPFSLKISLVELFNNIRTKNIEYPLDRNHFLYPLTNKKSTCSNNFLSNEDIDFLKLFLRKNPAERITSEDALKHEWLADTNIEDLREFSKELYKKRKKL
Assay [8] deals with Calcium-dependent protein kinase 4 (Plasmodium falciparum (isolate 3D7)) (UniProt Q8IBS5). Put plainly: PfCDPK4 kinase inhibitors, biochemical, TCAMS library (AID 1159588; cut-off not given, nearly all actives have IC50 up to about 0.91 µM). The conditions noted are these: recombinant PfCDPK4, Kinase-Glo ATP depletion luminescence.
Calcium-dependent protein kinase 4 (Plasmodium falciparum (isolate 3D7)), sequence (Q8IBS5 whole entry, looked up): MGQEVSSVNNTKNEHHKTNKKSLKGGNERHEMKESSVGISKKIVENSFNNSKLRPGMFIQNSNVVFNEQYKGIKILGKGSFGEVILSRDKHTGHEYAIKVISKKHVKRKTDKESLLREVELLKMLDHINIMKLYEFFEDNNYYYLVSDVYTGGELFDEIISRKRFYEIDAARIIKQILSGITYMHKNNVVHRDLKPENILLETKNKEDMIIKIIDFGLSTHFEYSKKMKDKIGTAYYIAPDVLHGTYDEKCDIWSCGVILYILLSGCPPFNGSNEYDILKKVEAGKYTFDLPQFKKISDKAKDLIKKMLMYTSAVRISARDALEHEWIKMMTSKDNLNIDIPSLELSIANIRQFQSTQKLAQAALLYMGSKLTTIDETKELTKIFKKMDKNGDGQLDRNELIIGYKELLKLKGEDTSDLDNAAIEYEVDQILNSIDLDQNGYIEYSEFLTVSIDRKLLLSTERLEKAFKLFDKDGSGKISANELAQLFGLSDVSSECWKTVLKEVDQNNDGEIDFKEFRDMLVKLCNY

Molecules are shown by their SMILES. Unmarked numbers belong to inactive results. For part of these data: Results with a measured potency or affinity are listed apart. Activity calls are given as the source filed them. Unless noted, no rule for the calls is given here.

As to `CC(C)(C)c1cc(N=NC(=O)c2ccncc2)cc(C(C)(C)C)c1O`, the growth inhibition in assay [1] and in assay [4] was 99% (active) in each case. For the same compound, the inhibition is 47% in assay [2] and 1% in assay [3]. Further, the outcome in assay [5], in assay [6], in assay [7] and in assay [8] was inactive.

On to `Cc1cc(C)c(S(=O)(=O)N2CCCCC(c3cccc(C(F)(F)F)c3)=N2)c(C)c1`, for which the growth inhibition in assay [1] was 95% (active); in assay [4], 94% (active). The figures for the inhibition in assay [2] and in assay [3] were -1% and -2%, respectively. In addition, the outcome in assay [5], in assay [6], in assay [7] and in assay [8] was inactive.

For the compound `C[C@@H](CC1CCCCC1)OC(=O)N[C@H]1CCN(C#N)C1`, the growth inhibition in assay [1] is 83% (active); in assay [4], 95% (active). Further, the figures for the inhibition in assay [2] and in assay [3] were 7% and 1%, respectively. In addition, the outcome in assay [5], in assay [6], in assay [7] and in assay [8] was inactive.

Consider `Oc1ccc(CN2CC[C@@H](N3CCN(CCc4ccccc4)CC3)[C@H](O)C2)cc1Cl`, for which the results for the growth inhibition in assay [1] and in assay [4] were 77% (active) and 100% (active), respectively. Further, the figures for the inhibition in assay [2] and in assay [3] were 0% and 2%, respectively. The outcome in assay [5], in assay [6], in assay [7] and in assay [8] was inactive.

As for `c1ccc(CCNc2ncnc3c2[nH]c2ccccc23)cc1`, the growth inhibition was 94% (active) in assay [1] and 95% (active) in assay [4]. Besides, the inhibition in assay [2] is 50% (active); in assay [3] it was -1%. In addition, the result in assay [5], in assay [6], in assay [7] and in assay [8] was inactive.

Consider `Cc1cnc(Nc2ccccc2)nc1N[C@@H](CCCN)C(=O)Nc1ccccc1`, for which the growth inhibition in assay [1] is 0%; in assay [4], 101% (active). Also, the inhibition in assay [2] was -2%; in assay [3] it was -1%. For the same compound, the result in assay [5], in assay [6], in assay [7] and in assay [8] was inactive.

With `Cc1cc(N)nc2ccc(-c3ccc(CCN)cc3)cc12`, the growth inhibition is 48% in assay [1] and 101% (active) in assay [4]. Further, the inhibition in assay [2] was 31%; in assay [3] it was -4%. Further, the result in assay [5], in assay [6], in assay [7] and in assay [8] was inactive.

On to `CS(=O)(=O)CCCNCc1ccc(-c2cc3c(Nc4ccc(OCc5ccccc5)cc4)ncnc3cn2)o1`, for which the growth inhibition in assay [1] is 16%; in assay [4] it was 87% (active). The inhibition in assay [2] is 10%; in assay [3] it was -8%. In addition, the result in assay [5], in assay [6], in assay [7] and in assay [8] was inactive.

Consider `Cc1cc(N(C)C)nc(Nc2ccc(NC(=O)c3cccc(F)c3)cc2)n1`, for which the growth inhibition in assay [1] was 62% (active); in assay [4], 100% (active). For the same compound, the inhibition in assay [2] was -8%; in assay [3], 4%. The outcome in assay [5], in assay [6], in assay [7] and in assay [8] was inactive.

Regarding `CCCCOC(=O)C1=C(C)NC2=C(C(=O)CC(c3ccc(OC)c(OC)c3)C2)C1c1ccc(O)cc1` (stereo not drawn), the growth inhibition in assay [1] is 75% (active); in assay [4], 90% (active). Further, the inhibition in assay [2] was -6%; in assay [3], 2%. For the same compound, the result in assay [5], in assay [6], in assay [7] and in assay [8] was inactive.

For the compound `COc1ccc(Nc2nccc(N3CCC(NC(=O)C(C)c4ccc(Cl)cc4)CC3)n2)cc1` (stereo not drawn), the growth inhibition in assay [1] was 52% (active); in assay [4] it was 94% (active). In addition, the figures for the inhibition in assay [2] and in assay [3] were 18% and -2%, respectively. The outcome in assay [5], in assay [6], in assay [7] and in assay [8] was inactive.

For the compound `O=C(Cn1c(CCc2cccc(F)c2F)cc(=O)c2ccccc21)N(Cc1ccc(-c2ccc(C(F)(F)F)cc2)cc1)C1CCN(CCN2CCOCC2)CC1`, the figures for the growth inhibition in assay [1] and in assay [4] were 41% and 101% (active), respectively. Further, the inhibition in assay [2] was 53% (active); in assay [3] it was 4%. Further, the result in assay [5], in assay [6], in assay [7] and in assay [8] was inactive.

As to `CN1CCN(c2ccc(Nc3c4ccccc4nc4ccccc34)cc2)CC1`, the growth inhibition in assay [1] is 94% (active); in assay [4], 100% (active). Further, the inhibition in assay [2] is -3%; in assay [3], -4%. Also, the outcome in assay [5], in assay [6], in assay [7] and in assay [8] was inactive.

In the case of `CCNc1cc(C)nc(Nc2ccc(NC(=O)c3ccco3)cc2)n1`, the results for the growth inhibition in assay [1] and in assay [4] were 32% and 95% (active), respectively. Moreover, the figures for the inhibition in assay [2] and in assay [3] were 24% and -2%, respectively. In addition, the result in assay [5], in assay [6], in assay [7] and in assay [8] was inactive.

Turning to `CS(=O)(=O)N1CC2(CCN(CCC(NC(=S)Nc3ccccc3)c3ccc(Cl)c(Cl)c3)CC2)c2ccccc21` (stereo not drawn), the growth inhibition in assay [1] was 80% (active); in assay [4], 98% (active). Also, the inhibition in assay [2] is 24%; in assay [3], -1%. Further, the outcome in assay [5], in assay [6], in assay [7] and in assay [8] was inactive.

Take `CCN(CC)CCCCOc1ccc2c(c1)C(=O)c1cc(OCCCCN(CC)CC)ccc1-2`: the values for the growth inhibition in assay [1] and in assay [4] were 44% and 102% (active), respectively. For the same compound, the values for the inhibition in assay [2] and in assay [3] were 24% and -6%, respectively. Moreover, the result in assay [5], in assay [6], in assay [7] and in assay [8] was inactive.

Consider `O=C(Nc1ccc(Br)cc1)N(CCN1CCOCC1)CC(O)COCc1ccc(F)cc1` (stereo not drawn), for which the growth inhibition in assay [1] is 3%; in assay [4], 90% (active). Moreover, the results for the inhibition in assay [2] and in assay [3] were 5% and -1%, respectively. The result in assay [5], in assay [6], in assay [7] and in assay [8] was inactive.

For the compound `CN1CCN(Cc2ccc(OCc3cccc(COc4ccc(CN5CCN(C)CC5)cc4I)c3)c(I)c2)CC1`, the growth inhibition was 69% (active) in assay [1] and 92% (active) in assay [4]. Besides, the inhibition in assay [2] is 93% (active); in assay [3] it was 0%. Further, the outcome in assay [5], in assay [6], in assay [7] and in assay [8] was inactive.

Regarding `CCN(CCCN1CCCCC1)c1cc(C)nc(Nc2ccc(Br)cc2F)n1`, the growth inhibition is 24% in assay [1] and 95% (active) in assay [4]. Besides, the inhibition was 32% in assay [2] and -6% in assay [3]. Besides, the outcome in assay [5], in assay [6], in assay [7] and in assay [8] was inactive.

As for `CC(C)[C@@H]1c2ccc(O)cc2C[C@H]2C(=O)N(C3CCCCC3)C(=O)N21`, the values for the growth inhibition in assay [1] and in assay [4] were 88% (active) and 95% (active), respectively. Further, the inhibition in assay [2] was 2%; in assay [3], 0%. The result in assay [5], in assay [6], in assay [7] and in assay [8] was inactive.

As for `Cc1ccc(NC(=O)c2cccc(CN3CCCN(Cc4cccc(O)c4)CC3)c2)cc1`, the values for the growth inhibition in assay [1] and in assay [4] were 3% and 82% (active), respectively. Moreover, the inhibition in assay [2] was 22%; in assay [3], 1%. Besides, the outcome in assay [5], in assay [6], in assay [7] and in assay [8] was inactive.
